DAGLB inh: DAGLB lipase inhibitors, primary screen, biochemical, fluorescence, HTS | Diacylglycerol lipase-beta (Homo sapiens), Q8NCG7 | HEK293T DAGLB membrane lysate, EnzChek fluorogenic substrate | inhibition, % at 5.17 µM | 340,000 tested, 0.059% active; in the data active = inhibition above about 34%;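 note: 0% = enzyme with vehicle and 100% = wells lacking enzyme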
Rtt109 Vps75: inhibitors of C. albicans Rtt109/Vps75 HAT, primary screen, biochemical, ThioGlo CoA-SH fluorescence, plate reader. AID 540336, 2011. purified Rtt109/Vps75, 4 h. 330,000 tested, 0.16% active. Histone acetyltransferase RTT109 (Candida albicans (strain SC5314 / ATCC MYA-2876)), …. inhibition, % at 34.9 µM;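 active = inhibition of at least 50% in every replicate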
Target sequence (Q5AAJ8 whole entry, looked up): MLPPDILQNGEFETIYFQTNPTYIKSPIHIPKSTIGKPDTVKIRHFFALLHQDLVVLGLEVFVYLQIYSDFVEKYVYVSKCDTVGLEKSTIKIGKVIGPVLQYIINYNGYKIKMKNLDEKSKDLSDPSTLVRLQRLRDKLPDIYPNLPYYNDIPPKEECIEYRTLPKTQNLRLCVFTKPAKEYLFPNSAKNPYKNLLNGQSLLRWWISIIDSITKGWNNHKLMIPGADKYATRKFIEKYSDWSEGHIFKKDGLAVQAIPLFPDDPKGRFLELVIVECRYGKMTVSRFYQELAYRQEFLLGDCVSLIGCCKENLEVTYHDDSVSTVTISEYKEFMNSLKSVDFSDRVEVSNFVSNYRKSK
sPLA2-III inh: human group III sPLA2 inhibitors, primary screen, biochemical, QFRET, BODIPY PC-A2 liposome substrate | AID 743126, 2013 | Group 3 secretory phospholipase A2 (Homo sapiens), Q9NZ20 | QFRET BODIPY PC-A2 liposome hydrolysis, fluorescence | inhibition, % at 12.2 µM | 370,000 tested, 0.56% active;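 active = inhibition above mean plus 3 SD of compounds lying within the high and low control bounds, cut at about 19% in these data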;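 note: 0% = median of test compound wells and 100% = no enzyme DMSO wells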
Cardio protect: cardioprotection against H2O2-induced cell death, primary screen, uHTS, H9c2 cells, ATPLite luminescence | AID 588492, 2011 | H9c2 cardiomyocytes, H2O2 injury protection, 2 h | 360,000 tested, 0.63% active | protection from H2O2 cell death, % at 20 µM;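 active = compounds giving at least 50% protection of heart cells from peroxide-induced death in the single-dose screen, raw or plate-pattern-corrected value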;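 note: 0% = DMSO wells with peroxide and 100% = DMSO wells without peroxide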
Myeloid diff 2: induction of myeloid progenitor differentiation, primary screen, cell-based, flow cytometry, MLPCN library | ER-HoxA9 myeloid progenitors, lysozyme-GFP differentiation | calls only at 10 µM | 360,000 tested, 1% active | AID 624256, 2012;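 active = normalized GFP-positive differentiation at or above the plate's own cutoff, the solvent-only control mean plus 3 SD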;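 note: cells exposed to compound for four days before flow analysis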
ABHD5-PLIN5 inh: ABHD5-PLIN5 interaction inhibitors, primary screen, cell lysate, split luciferase complementation, luminescence; Perilipin-5 (Homo sapiens) + 1-acylglycerol-3-phosphate O-acyltransferase ABHD5 (Homo …; Split G. princeps luciferase complementation, 4 h; inhibition, % at 4 µM; 360,000 tested, 0.78% active; AID 602281, 2012;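 active = inhibition above the mean inhibition across every tested compound plus 3 SD, cut at about 22% in these data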;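 note: 0% = DMSO only wells and the 100% control is not disclosed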
ABHD5-PLIN5 conf: ABHD5-PLIN5 interaction inhibitors, confirmation, biochemical, luminescence | shares compounds with ABHD5-PLIN5 inh | inhibition, % at 4 µM | 2,200 tested, 67% active | AID 651612, 2012; in the data active = inhibition above about 23%;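 note: 0% = DMSO vehicle wells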
HNF4 split-luc: HNF4 dimerization inhibitors, counter-screen for ABHD5-PLIN5 interaction inhibitor project, biochemical, split-luciferase complementation, luminescence; shares compounds with ABHD5-PLIN5 inh; inhibition, % at 4 µM; 2,200 tested, 77% active; AID 651674, 2012;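 active = mean inhibition across replicate wells exceeding the computed hit threshold, cut at about 13% in these data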;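 note: light from luciferase halves that rejoin when HNF4 fusion proteins dimerize; 0% = DMSO only wells and the 100% control is not given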
Active calls of the source: *. An excerpt weighted towards active compounds, which were near 2.9% of everything screened.

Screening CSc1nc(=O)[nH]nc1Sc1ccccc1 returned DAGLB inh 0, sPLA2-III inh -4, Cardio protect 12, Myeloid diff 2 inactive, ABHD5-PLIN5 inh 33*, ABHD5-PLIN5 conf 48* and HNF4 split-luc 53*.
CC(=O)N1CCOc2ccc(S(=O)(=O)N3CCC(C(=O)Nc4ccc(C)c(C)c4)CC3)cc21 was read as DAGLB inh 1, Rtt109 Vps75 4, sPLA2-III inh -11, Cardio protect 2, Myeloid diff 2 inactive and ABHD5-PLIN5 inh -8.
C=CCN=C1NC(c2ccc(Cl)cc2)C(C(=O)OC)=C(C)N1Cc1cccc(C(F)(F)F)c1 (centres undefined) was read as sPLA2-III inh 9.
O=C1NC(=O)/C(=C\c2ccc(N3CCOCC3)o2)N1 was read as DAGLB inh -2, Rtt109 Vps75 1, sPLA2-III inh 1, Cardio protect 4, Myeloid diff 2 inactive, ABHD5-PLIN5 inh 68*, ABHD5-PLIN5 conf 42* and HNF4 split-luc 94*.
CC1(C)CC(N2CCOCC2)=CC(=[N+]2CCOCC2)C1 was read as DAGLB inh -2, Rtt109 Vps75 -2, sPLA2-III inh 3, Cardio protect -4, Myeloid diff 2 inactive and ABHD5-PLIN5 inh -1.
`Cc1cc(=O)oc2cc(OCC(=O)N3CC[C@@]4(O)CCCC[C@H]4C3)c(Cl)cc12` gave DAGLB inh 2, Rtt109 Vps75 -6, sPLA2-III inh 14, Cardio protect 0, Myeloid diff 2 inactive and ABHD5-PLIN5 inh -3.
Screening O=C(NNC(=O)c1ccc2ccccc2c1)c1cccc(Cl)c1 returned DAGLB inh 0, Rtt109 Vps75 2, sPLA2-III inh 0, Cardio protect -1, Myeloid diff 2 inactive and ABHD5-PLIN5 inh -8.
Screening Cc1nnc(NC(=O)CCn2cnc3ccccc3c2=O)s1 returned DAGLB inh -1, Rtt109 Vps75 9, sPLA2-III inh 0, Cardio protect 0, Myeloid diff 2 inactive and ABHD5-PLIN5 inh 3.
`Cc1ccc(-c2ccc(C3C(C#N)=C(N)Oc4n[nH]c(C)c43)o2)cc1` (centres undefined) gave DAGLB inh 2, Rtt109 Vps75 13, sPLA2-III inh -10, Cardio protect -5, Myeloid diff 2 inactive, ABHD5-PLIN5 inh 24*, ABHD5-PLIN5 conf 26* and HNF4 split-luc 44*.
`Cc1cc(S(=O)(=O)NCc2ccccc2)ccc1OCC(=O)Nc1cccc([N+](=O)[O-])c1` gave DAGLB inh 3, Rtt109 Vps75 12, sPLA2-III inh -43, Cardio protect 3, Myeloid diff 2 inactive and ABHD5-PLIN5 inh -4.
Screening O=C(CSc1nnc(COc2cccc3ccccc23)o1)N1c2ccccc2CCc2ccccc21 returned DAGLB inh -9, Rtt109 Vps75 7, sPLA2-III inh -29, Cardio protect -3, Myeloid diff 2 inactive and ABHD5-PLIN5 inh 3.
`O=[N+]([O-])c1c(Nc2ccc(O)cc2)cc(Cl)c2nonc12` gave DAGLB inh 14, Rtt109 Vps75 1, sPLA2-III inh 5, Cardio protect -21, Myeloid diff 2 inconclusive, ABHD5-PLIN5 inh 58*, ABHD5-PLIN5 conf 83* and HNF4 split-luc 101*.
`Cc1cccc(NC(=O)c2ccc(S(=O)(=O)N3CC(C)OC(C)C3)cc2)n1` (centres undefined) gave DAGLB inh -1, Rtt109 Vps75 -6, sPLA2-III inh 6, Cardio protect -15, Myeloid diff 2 inactive and ABHD5-PLIN5 inh 1.
For Cc1cccc(/C=C/C(=O)c2ccc([N+](=O)[O-])o2)c1 the results were DAGLB inh -3, Rtt109 Vps75 11, sPLA2-III inh 3, Cardio protect 1, Myeloid diff 2 inconclusive, ABHD5-PLIN5 inh 77*, ABHD5-PLIN5 conf 104* and HNF4 split-luc 108*.
O=C(COc1ccccc1Cl)Nc1ccc(N2CCCC2)cc1 was read as DAGLB inh -9, Rtt109 Vps75 -2, sPLA2-III inh 9, Cardio protect -1, Myeloid diff 2 inactive, ABHD5-PLIN5 inh 26*, ABHD5-PLIN5 conf 45* and HNF4 split-luc 7.
For Cc1ccc(/C=C/C(=O)Nc2cccc3ncccc23)o1 the results were DAGLB inh 0, Rtt109 Vps75 10, sPLA2-III inh -14, Cardio protect 20, Myeloid diff 2 inactive, ABHD5-PLIN5 inh 42*, ABHD5-PLIN5 conf 30* and HNF4 split-luc 33*.
`C=CS(=O)(=O)c1sc(Cl)c(N2CCOCC2)c1[N+](=O)[O-]` gave DAGLB inh -7, Rtt109 Vps75 -9, sPLA2-III inh 0, Cardio protect -32, Myeloid diff 2 inactive, ABHD5-PLIN5 inh 43*, ABHD5-PLIN5 conf 100* and HNF4 split-luc 111*.
COC(=O)c1ccc2c(c1)C(C)(C)C(/C=C/c1ccccc1O)=[N+]2C was read as DAGLB inh 2, Rtt109 Vps75 1, sPLA2-III inh -3, Cardio protect -19, ABHD5-PLIN5 inh 64*, ABHD5-PLIN5 conf 98* and HNF4 split-luc 95*.
For COc1ccc(NC(=O)C2CCCN(CCCc3ccccc3)C2)cc1OCC(C)C (centres undefined) the results were DAGLB inh -4, Rtt109 Vps75 17, sPLA2-III inh -21, Cardio protect 7, Myeloid diff 2 inactive, ABHD5-PLIN5 inh 39*, ABHD5-PLIN5 conf 22* and HNF4 split-luc 15*.
Screening CCCCn1c(N)c(N(Cc2ccccc2OC)C(=O)c2cc(CC)c(C)s2)c(=O)[nH]c1=O returned DAGLB inh 6, Rtt109 Vps75 18, sPLA2-III inh 10, Cardio protect 18, Myeloid diff 2 inactive and ABHD5-PLIN5 inh -3.
For Cc1nn(CCc2nc(-c3ccco3)cs2)c2[nH]c(=O)cc(C(F)(F)F)c12 the results were DAGLB inh 12, sPLA2-III inh -11, Cardio protect 8, Myeloid diff 2 inactive, ABHD5-PLIN5 inh 41*, ABHD5-PLIN5 conf 21 and HNF4 split-luc 16*.
For COc1ccc(-c2nc(C(N)=O)c3[nH]c(=O)n(-c4cccc(C)c4)c3n2)c(OC)c1 the results were DAGLB inh 0, Rtt109 Vps75 5, sPLA2-III inh 11, Cardio protect 30, Myeloid diff 2 inactive and ABHD5-PLIN5 inh -4.
